# High-throughput results from PubChem BioAssay.
# Shown are actives, neighbours in structure and some others; about 6.6% of the full set was active somewhere.
# SW480 rereplic: induces DNA re-replication in SW480 colon adenocarcinoma cells; Potency, µM (highest dose often 46.1 µM), for the others: top-dose re-replication activation, hits mostly activators; AID 624297; hit rate 1.8% among 340,000; SW480 DNA re-replication, Hoechst DNA content imaging, 48 h; further: % of control where 0% means no effect; nearly all actives have a fitted effect of over 55% in size
#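 Image-based read-out: total Hoechst fluorescence of nuclei (405 nm excitation, 500-530 nm emission), with hits raising the fraction of high-intensity nuclei. SW480 colon cells incubated 48 hr with compounds at 37 C.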
# TSG101-PTAP inh: blocks PTAP/TSG101 interaction to inhibit HIV-1 budding; Fluorescence polarization, FITC-PTAP peptide / Tsg101 binding; Q99816; Potency, µM (series often up to 115 µM), for inactives: at the top dose activity change, negative = inhibition, actives largely listed as inhibitors; 340,000 tested, under 10 active; active means well fitted inhibition curve with a large enough effect in the main read-out, with a control signal flat, not every such curve was filed as active; inconclusive means small, poorly fitted or top-dose-only effect, or effect the other way, or a change in a side signal; inactive means no such curve, though single readings can be large or run the other way; further: % of control where 0% means no effect
# Target sequence (Q99816 whole entry, looked up): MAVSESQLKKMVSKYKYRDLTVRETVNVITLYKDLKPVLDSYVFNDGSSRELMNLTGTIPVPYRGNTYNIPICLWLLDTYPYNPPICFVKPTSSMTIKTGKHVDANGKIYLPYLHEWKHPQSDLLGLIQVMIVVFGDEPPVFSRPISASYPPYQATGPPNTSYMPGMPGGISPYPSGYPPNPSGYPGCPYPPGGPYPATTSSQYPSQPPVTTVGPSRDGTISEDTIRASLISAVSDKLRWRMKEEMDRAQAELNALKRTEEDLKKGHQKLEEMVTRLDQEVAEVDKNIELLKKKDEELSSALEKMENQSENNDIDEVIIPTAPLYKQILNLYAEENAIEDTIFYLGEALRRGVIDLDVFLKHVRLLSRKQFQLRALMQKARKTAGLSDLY
#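 FP read-out: FITC-PTAP peptide, 50 nM final, binding Tsg101 binding domain, 10 uM final; 20 min, r.t.; 10 mM HEPES pH 7.5, 0.15 M NaCl, 0.01% Tween 20, 3 mM EDTA, 0.1 mM TCEP.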
# MCF10A rereplic: DNA re-replication induction in MCF 10a cells; Potency, µM (series often up to 46.1 µM), for inactives: at the highest dose activity, positive = re-replication, actives largely listed as activators; MCF 10A DNA re-replication, Hoechst nuclear intensity, 48 h; hit rate 2.9% among 350,000; further: % of control where 0% means no effect; nearly all actives have a fitted effect of over 50% in size
# KB-3-1 tox: kills parental KB-3-1 adenocarcinoma cells. hit rate 1.4% among 400,000. Potency, µM (titrated, usually from 46.1 µM), hits mostly cytotoxic. KB-3-1 viability, CellTiter-Glo ATP luminescence, 72 h. AID 1347075; further: on the % scale 0 is the no-effect control and ±100 the full control effect; nearly all actives have a fitted effect of over 60% in size
#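 Here the drug-naive KB-3-1 line serves as comparator for MDR sub-line selectivity; cells received compound titrations, 72 h at 37 °C, then CellTiter-Glo readout.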
# RGS4 inh: blocks human RGS4-accelerated GTP hydrolysis; AID 504845; hit rate 0.039% among 390,000; Transcreener GDP fluorescence polarization, RGS4-accelerated GTP hydrolysis; Potency, µM (top dose mostly 114 µM), for inactives: at the top dose activity change, negative = inhibition, hits mostly inhibitors; further: on the % scale 0 is the no-effect control and ±100 the full control effect; nearly all actives have a fitted effect of over 75% in size
# Target sequence (P49798 whole entry, looked up): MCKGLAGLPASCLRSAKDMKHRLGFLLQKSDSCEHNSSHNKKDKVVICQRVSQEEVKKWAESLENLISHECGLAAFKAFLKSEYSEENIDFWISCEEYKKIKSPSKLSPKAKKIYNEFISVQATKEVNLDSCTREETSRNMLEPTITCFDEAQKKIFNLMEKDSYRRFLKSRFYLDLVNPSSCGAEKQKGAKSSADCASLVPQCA
#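 MLSMR compounds (23 nl, pin-transferred) preincubated 10 min at room temperature with a 500nM (2x) first reagent, then RGS4 at 900nM (2x) plus Transcreener GDP mix added; fluorescence polarization (620/688 nm) read before and after 90 min at 30 °C.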
# KB-V1 MDR tox: kills drug-selected multidrug resistant KB-V1 cells; KB-V1 MDR cells viability, CellTiter-Glo, 72 h; Potency, µM (top dose mostly 46.1 µM), most hits filed as cytotoxic; hit rate 3.4% among 400,000; AID 1347076; further: on the % scale 0 is the no-effect control and ±100 the full control effect; nearly all actives have a fitted effect of over 60% in size
#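 In this primary screen, KB-V1 cells overexpressing P-gp are incubated with library compounds (lowest to highest concentration) for 72 h at 37 degrees C before a luminescent ATP viability read.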
# The depositor's hits bear a star; i = inactive; ? = inconclusive; . = no result given; ! = not confirmed by another sample; [ ] = remark or other dose. Unless noted, the call rests on the fitted dose curve; in most records, active means well fitted curve in the direction sought with a large enough effect; inconclusive means small, poorly fitted or top-dose-only effect, or another doubt; inactive means no such curve, though single readings can be large; an effect the other way counts as inactive or inconclusive. Potency means the concentration at half of the fitted maximal effect.
SMILES,SW480 rereplic,TSG101-PTAP inh,MCF10A rereplic,KB-3-1 tox,RGS4 inh,KB-V1 MDR tox
CN(CCNC(=O)c1cc2c(=O)n(C)c3ccccc3c2n1C)Cc1ccccc1,3.2%,-2.1%,20.6µM*,?,-9.8%,i
CCCN1CCC(=NNc2ccc(S(=O)(=O)N(CC)CC)cc2[N+](=O)[O-])CC1,?,0.2%,5.7%,?,-19.5%,11.6µM*
COc1ccccc1/C=C/c1nc2ccccc2s1,.,.,.,i,.,i
O=S1(=O)C=C(SCCN2CCCCC2)c2ccccc21,-0.8%,-2.2%,?,i,-0.8%,i
COc1ccc(/C=C/c2nnc(NC(=O)CSc3ccc(C)cc3)s2)cc1,?,2.2%,8.2µM*,?,-4.0%,i
CCOC(=O)c1sc(NC(=O)CN(CC(C)C)CC(C)C)c(C(=O)OCC)c1C,2.7%,-2.2%,?,?,-28.7%,20.6µM*
CCC(Sc1nnc(C)n2c1cc1occc12)C(=O)Nc1ccccc1F (stereo not given),.,.,.,i,18.1%,?
COc1ccc(C2=NOC(C(=O)Nc3cc(Br)ccc3O)C2)cc1OC (stereo not given),14.9%,.,?,i,-4.5%,?
Cc1ccc2nc(NC(=O)c3cc(-c4ccco4)nc4ccccc34)sc2c1,15.0%,-2.5%,16.4µM*,?,10.5%,?
CCCCC(=O)Nc1nnc(SCC(=O)NC2CCCC2)s1,-1.2%,-6.2%,8.9%,i,10.2%,i
CCn1cc(C(=O)N2CCN(c3ccccc3)CC2)c(=O)c2cc(S(=O)(=O)N3CCC(C)CC3)ccc21,.,.,.,i,12.8%,i
Cc1cccc(C)c1NC(=O)Cn1c(=O)n(Cc2ccco2)c(=O)c2ccc(C(=O)NC3CCCC3)cc21,.,.,.,i,11.4%,i
CCCCc1nc2ccccc2c(=O)n1NC(=O)c1c(O)c2ccccc2n(C)c1=O,?,-8.9%,9.1%,13µM*,0.6%,?
COc1ccc(OC)c(C(C)NC(=O)c2ccc(Br)cc2)c1 (stereo not given),-105.8%,-1.2%,-6.8%,i,-20.3%,16.4µM*
CCc1nn2c(=O)c(S(=O)(=O)Nc3ccc(C)c(C)c3)c(C)nc2s1,.,.,.,i,31.8%,i
Cc1c(CN(C)C)c2c(n1Cc1ccccc1)C(=O)c1ccc(Br)cc1-2,?,-1.7%,?,?,-41.0%,23.1µM*
COc1ccc(-c2n(Cc3ccccc3)c3ccccc3[n+]2Cc2ccccc2)cc1,?,-5.7%,3.8%,7.31µM*,11.3%[11.4 µM],i
CC1CC(=O)N(CC(=O)NCc2ccco2)c2ccccc2S1 (stereo not given),0.6%,-18.4%,-0.7%,i,-8.9%,i
O=C(O)c1ccccc1SCC(=O)N1CCc2ccccc21,27.5%,-0.3%,16.4µM*,i,9.9%,i
CC(C)n1ncc2c(C(=O)Nc3cccc(C#N)c3)cc(C3CC3)nc21,-19.6%,-2.5%,23.1µM*,?,-7.5%,i
Cc1ccc2oc(-c3cc(NC(=O)c4ccc5c(c4)OCCO5)cc(C)c3O)nc2c1,.,.,.,i,-6.2%,i
COCCCn1c(=O)c2sccc2n2c(CCCC(=O)Nc3cccc(C(F)(F)F)c3)nnc12,.,.,.,.,-4.1%,.
CC(C(=O)Nc1ccccc1-c1ccccc1)N1CCN(C(=O)c2ccccc2)CC1 (stereo not given),0.7%,-7.7%,15.7%,i,7.7%,i
CC(C)C(=O)Nc1nnc(CSCc2ccccc2F)s1,-3.3%,-0.8%,2.3%,i,6.0%,18.4µM*
COc1ccc(NC(=O)Cn2nnc(-c3ccccc3NC(=O)c3cccs3)n2)cc1,?,-4.4%,14.6µM*,?,-7.1%,i
SMILES,SW480 rereplic,TSG101-PTAP inh,MCF10A rereplic,KB-3-1 tox,RGS4 inh,KB-V1 MDR tox
O=[N+]([O-])c1ccc(C2Oc3ccccc3C3CC(c4ccccc4)=NN32)s1 (stereo not given),23.1µM*,.,14.6µM*,.,.,.
COc1cc2c(NC3CCN(C)CC3)nc(N3CCCN(C)CC3)nc2cc1OCCCCN,.,.,.,?,.,i
COc1ccc(C2CC(=O)Nc3c2c(C)nn3-c2nncc(-c3ccc(C)cc3)n2)c(OC)c1OC (stereo not given),.,.,.,i,13.2%,i
Cn1c(=O)c2c(SCC(=O)Nc3ccccc3C(F)(F)F)nc(C3CCCC3)nc2n(C)c1=O,.,.,.,i,6.3%,i
Cc1ccc(CNCC(O)(c2ccc(F)cc2)c2ccc(F)cc2)cc1,?,2.4%,?,i,-15.7%,i
CCOC(=O)CCC(NC(=O)c1cncc(O)c1)C(=O)OCC (stereo not given),-3.5%,-5.7%,1.3%,i,-7.6%,i
CCC(=NC)C1=C(O)CC(c2ccccc2)CC1=O (stereo not given),-6.0%,1.0%,-0.8%,i,-29.4%,i
O=C(Nc1ccccc1Br)C1CC(=O)N(c2ccc3c4c(cccc24)CC3)C1 (stereo not given),?,-0.5%,20.6µM*,4.61µM*,-12.7%,?
O=S1(=O)C=C(Sc2nnc(-c3ccccc3)o2)c2ccccc21,0.581µM*,-3.1%,?,14.6µM*,?,?
CCc1nnc(NC(=O)C2CCCN(c3nc(C)cc(C)n3)C2)s1 (stereo not given),0.9%,-2.9%,1.4%,i,-8.8%,9.2µM*
CC(=O)C1=C(c2ccc(Cl)c(Cl)c2)N(C(C)=O)n2cnnc2S1,.,.,.,.,-38.0%,.
CC(C)(C)OC(=O)NCCCC[C@H](NC(=O)c1[nH]cnc1C(=O)N[C@@H](Cc1ccccc1)C(=O)OC(C)(C)C)C(=O)OC(C)(C)C,-0.7%[9.22 µM],-12.3%,29.1%,?,-17.4%,i
Cn1c(SCc2ccc(C(C)(C)C)cc2)nnc1C1COc2ccccc2O1 (stereo not given),?,-9.1%,20.6µM*,?,7.0%,i
O=C(NC1CCCCC1)c1noc2c1CCCCC2,-3.7%,-3.5%,-7.5%,i,25.1%,?
O=C(COC(=O)c1ccc2c(c1)C(=O)N(c1cccc3ncccc13)C2=O)c1ccc(Cl)cc1,?,-2.6%,6.51µM*,i,-153.4%,i
CCN(CC)c1nn2c(=O)c(C(=O)NCCc3ccc(C)cc3)cnc2s1,.,.,.,.,-8.8%,.
CC(=O)NCCc1c(Cc2ccccc2)[nH]c2ccccc12,.,.,.,.,26.7µM*!,.
COCCNC(=O)Nc1cc(C(=O)NCc2ccc(C(C)C)cc2)ccc1N1CCCC1,.,.,.,i,-2.8%,i
CC(C)CNC(=O)c1cccc(NC(=O)Cc2ccc(Cl)cc2)c1,-126.8%,0.7%,-72.4%,?,-16.2%,5.8µM*
Cc1cc(C)cc(C(=O)N(C)[C@H](Cc2ccc(-c3ccccc3)cc2)C(=O)N[C@@H](Cc2c[nH]c3ccccc23)C(=O)O)c1,.,.,.,.,-97.6%[56.9 µM],.
